Shown are actives, neighbours in structure and some others; about 2.9% of the full set was active somewhere.
A549 viability – kills or reduces viability of A549 cells in Nrf2 counter-screen; AID 504648; 390,000 tested, 0.16% active; Potency, µM (titrated, usually from 46 µM), for the others: top-dose activity change, negative = cytotoxicity, usual class: inhibitors; A549 ARE-Fluc cells, CellTiter-Fluor viability, 18-24 h; note: % is set by controls: 0 for no effect and ±100 for the full control effect
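A549 ARE_Fluc cells in 5% FBS OPTI-MEM were exposed to compounds in concentration-response for 18-24 h at 37 deg C. Viability was read by CellTiter-Fluor fluorescence (Ex 405/Em 525) after 30 min, before the luciferase read.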
Nrf2 inh – inhibitors of Nrf2 signaling. 360,000 tested, 2.1% active. AID 504444. Potency, µM (titrated, usually from 46 µM), for the others: at the top dose activity change, negative = inhibition, most hits filed as inhibitors. A549 ARE-Fluc reporter, luciferase luminescence, 18-24 h; note: % is set by controls: 0 for no effect and ±100 for the full control effect; nearly all actives have a fitted effect of over 60% in size
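A549 ARE_Fluc cells (5000/well, 5% FBS OPTI-MEM) pre-incubated 2 h, then treated with compounds 18-24 h at 37C/5% CO2 in concentration-response. CellTiter-Fluor viability read first; BugLite luciferase luminescence after 15 min at room temperature gives Nrf2 activity.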
ATXN2 expr inh – inhibitors of ATXN2 expression; HEK-293 ATXN2-luciferase reporter, luminescence, 24 h; Potency, µM (top dose mostly 57 µM), inactives show at the highest dose activity change, negative = inhibition, hits mostly inhibitors; 360,000 tested, 0.72% active; note: % is set by controls: 0 for no effect and ±100 for the full control effect; nearly all actives have a fitted effect of over 55% in size
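ATXN2-luciferase reporter cells (luciferase flanked by upstream and downstream ATXN2 gene portions) were treated 24 h at 37 °C with compounds at up to 57 uM. SteadyGlo luminescence gave expression; GF-AFC fluorescence gave viability.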
Nrf2 ARE act – activates Nrf2 signaling; AREc32 ARE-luciferase reporter (MCF7-derived line), luminescence, 24 h; Potency, µM (doses to about 46.1 µM), for inactives: at the top dose activation, most hits filed as activators; 410,000 tested, 0.31% active; AID 624171; note: % of control where 0% means no effect; nearly all actives have a fitted effect of over 65% in size
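Nrf2 activation is followed as ARE-luciferase induction in the AREc32 line after one day of compound treatment; luminescence is read with Steady-Glo.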
ATXN viability – reduces viability in counter-screen for ATXN expression inhibitors; Potency, µM (highest dose often 56.7 µM), most hits filed as cytotoxic; S2 cells (HEK-293 line with an ATXN2-luciferase reporter) viability, CellTiter-Fluor protease fluorescence, 24 h; 400,000 tested, 0.49% active; note: nearly all actives have a fitted effect of over 40% in size
* = called active by the depositor; i = inactive; u = inconclusive; x = no result given; ! = not active in a repeat; [ ] = dose if it differs, or a comment. Calls come from the whole dose curve; as a rule, active = well fitted curve in the direction sought with a large enough effect; inconclusive = small, poorly fitted or top-dose-only effect, or another doubt; inactive = no such curve, though single readings can be large; an effect the other way counts as inactive or inconclusive. Potency is the fitted concentration of half-maximal effect.

SMILES | A549 viability | Nrf2 inh | ATXN2 expr inh | Nrf2 ARE act | ATXN viability
COC(=O)C1=C(c2ccccc2)C[C@@H]2CC[C@H]1N2C | 2% | -10% | -1% | -1% | i
COC(=O)C1=C(c2ccc(F)cc2OCc2ccccc2)C[C@@H]2CC[C@H]1N2C(=O)NC1Cc2ccccc2C1 | -17% | 16µM* | -22% | -1% | i
CCOC(=O)NC(C)(C)Cc1ccc(Cl)cc1 | x | x | 0% | x | i
CC[C@H](C)[C@@H]1NC(=O)CNC(=O)c2csc(n2)[C@H](C(C)(C)O)OC(=O)C(C)(C)[C@H](CCCC(C)(Cl)Cl)OC(=O)c2csc1n2 | x | x | -34% | -1% | i
CCOC(=O)C1(CCc2ccccc2)CCN(Cc2csc(C(C)=O)c2)CC1 | u | 15µM* | -25% | 16% | i
Nc1c(C(=O)NCc2ccco2)c2nc3ccccc3nc2n1CCN1CCCCC1 | -19% | u | u | 17% | i
Cc1occc1C(=O)Nc1cccc(-c2nc(CNC(=O)c3cccc(C#CC(C)(C)O)c3)c(C)o2)c1 | x | x | x | x | 32µM*
O=C1NC(=O)C(=Cc2ccc(-c3ccc(Cl)cc3)o2)C(=O)N1 | -13% | u | u | 3% | 28µM*
Cc1ccc(C(=O)N[C@@H](C)CN2C3=NC[C@H](Cc4ccccc4)N3C[C@H]2Cc2ccc(O)cc2)cc1Br | u | u | 25µM* | -3% | x
CCOC1=C(N2CC2)C(=O)C(OCC)=C(N2CC2)C1=O | -11% | u | 3% | 0% | i
O=C1NC(=O)C(=Cc2ccc(-c3ccc(S(=O)(=O)N4CCOCC4)cc3)o2)C(=O)N1 | 0% | -5% | 2% | 0% | i
Cc1ccc(C)c(N2CCN(C(=O)C3CCCN(S(=O)(=O)c4cccc5nsnc45)C3)CC2)c1 (configuration not stated) | -7% | 16µM* | 0% | 0% | i
C#C[C@@]1(O)CC[C@@H]2[C@@H]3CCC4=CC(=O)CC[C@@]4(C)[C@H]3CC[C@]21C | x | x | x | x | i
O=Cc1ccccc1 | x | x | x | x | i
CCOC(=O)C1(CCc2ccccc2)CCN(Cc2cccc3c2OCO3)CC1 | 2% | u | -27% | -1%[9.22 µM] | i
COC(=O)C1=C(c2cccc(OCc3ccccc3)c2)C[C@@H]2CC[C@H]1N2C(=O)NCc1ccccc1 | -8% | u | u | 4% | u
CC(C)(C)n1c(O)c(C=Nc2ccc3c(c2)CCC3)c(=O)[nH]c1=O | 0% | 6% | 7% | 0% | i
O=c1[nH]oc2c1CCNC2 | -2% | 4% | -11% | -1% | i
COc1cc(C(=O)O)cc(OC)c1OC | 7% | -19% | -2% | 0% | i
COC(=O)C1=C(c2cccc(OCc3ccccc3)c2)C[C@@H]2CC[C@H]1N2C(=O)NCc1ccc(Cl)cc1 | -13% | 23µM* | -16% | -1% | i
CC(=O)O[C@H]1C[C@@H]2OC3C=C(C)CCC3(C)[C@@]1(C)[C@@]21CO1 (some centres not stated) | x | 6.5µM* | u | -2% | u
COC(=O)C1=C(c2ccc(F)cc2OCc2ccccc2)C[C@@H]2CC[C@H]1N2C(=O)NCc1ccc(C)cc1 | u | 15µM* | u | 0% | u
COc1cc2c(cc1/C=C/[N+](=O)[O-])OCO2 | -13% | -20% | -8%[11.3 µM] | -2% | 28µM*
CC1(C)c2[nH]c3ccccc3c2C[C@H]2C(=O)N(Cc3ccccc3F)C(=O)N21 | u | 23µM* | u | 2% | i
Cc1ccc2c(Cl)cc(Cl)c(O)c2n1 | 1% | -11% | 7.1µM*! | u | u
Cc1ccc(-n2c(O)c(C=Nc3ccc(Br)cn3)c(=O)[nH]c2=O)cc1 | -1% | -4% | -11% | 0% | i
O=C(O)CSCC(=O)N(Cc1ccccc1)c1nc(-c2ccccc2)c(-c2ccccc2)s1 | 0% | u | -10% | 0% | i
CN(C)c1ccc(C(=O)c2ccc(N(C)C)cc2)cc1 | -26% | u | 27% | -1% | i
CC12CC[C@H]3[C@@H](CCC4(O)C[C@H](O)CCC34/C=N/NC(=O)Cc3ccccc3)C1(O)CCC2C1=CC(=O)OC1 (some centres not stated) | -25% | u | u | -1% | i
O=C(NCc1cccnc1)Nc1ccccc1Cl | 5% | 5% | 7% | 0% | i

From PubChem BioAssay
